Calls of active or inactive are those of the source.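 How the source made its calls: active means potency under 20 µM; inactive means the rest.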

The text below walks through data of PubChem BioAssay AID588722 (National Center for Advancing Translational Sciences (NCATS), 2011).

This assay is described as follows: High Content Assay for Compounds that inhibit the Assembly of the Perinucleolar Compartment:Cell Migration. The settings on record: PC3M cell invasion in 3D collagen microchannel, Hoechst imaging. The text has this:
The perinucleolar compartment (PNC) is a non-membrane-bound nuclear subdomain that is associated with but structurally distinct from the nucleolus. The PNC is a heritable trait, in which the number of PNCs per cell in daughter cells often mimics that of their mother cells. The PNC is heterogeneous in shape, is stable through interphase, disassembles during mitosis, and reassembles in early G1. The PNC is concentrated with newly synthesized RNA polymerase III (pol III) RNAs (MRP RNA, RNAse P H1 RNA, hY RNAs[hY1, 2, 5], Alu RNA, and SRP [7SL] RNA) and RNA binding proteins (nucleolin, PTB, CUG-BP, KSRP, Raver1, Raver2, and Rod). […] In collaboration between Sui Huang from Northwestern University and the NCGC, a high content assay was developed and screened. The hits were then tested in follow-up assays. High-content tumor cell migration assays in 3-dimensional extracellular matrices are powerful tools for modeling and understanding the biology of this critical step in the process of metastasis. However, most of the available methods are not amenable to the throughput required by studies of comparative pharmacology or small scale screening. For this reason, we worked with BellBrook Labs(R) to test our compounds in their automated high-content tumor cell invasion assays.[35] A standard screening-sized plate with an array of embedded microchannels was designed and constructed from common thermoplastics. NIH Chemical Genomics Center [NCGC] NIH Molecular Libraries Probe Centers Network [MLPCN] MLPCN Grant: MH082371 Assay Submitter (PI): Sui Huang, Northwestern University, Feinberg School of Medicine, Cell and Molecular Biology, Chicago, Illinois.
PC3M cells were tested for invasion through 3D fibrillar collagen in the Iuvo Single Microchannel Plate, in the presence of varying levels of test compounds. Channels were prefilled with 820 nL of 3-dimensional type I collagen at 1 mg/mL, through the input port. Following gelation, 2,000 PC3M cells were seeded into the output port using growth media (RPMI + 10% FBS with antibiotics) in a volume of 5 microL. Cells were incubated in a 37 masculineC incubator inside a humidified container to control evaporation (Bioassay dish, Corning). Media including test compounds was changed daily for 5 days. At the end of the assay, cells were fixed and stained with Hoechst 33342, then imaged with 4x objective under epifluorescence. Under these conditions, we can reliably identify cells across the 140 microm height range of the microchannel. Test compounds were serially diluted by a factor of 3, to produce 10 concentrations ranging from 50 or 100 microM to 2.5 nM.
As for `COc1ccc(-n2c(SC(C)C(=O)Nc3ncc(Cl)cc3Cl)nc3ccccc32)cc1` (stereo unspecified), the call was inactive.
As to `CN1c2ccccc2C(C)(C)C12CC(c1ccc(Cl)c(S(=O)(=O)N3CCCC3)c1)=NO2` (stereo unspecified), the Potency is 3.2 µM (active).
Still for that read-out and setting: with `COc1ccc(-c2nc(NC(=O)c3n[nH]c(=O)c4ccccc34)sc2C)cc1` the figure was 3.8 µM (active).
As to `CCOC(=O)Cn1c(-c2nonc2NC(=O)c2ccccc2F)nc2ccccc21`, the molecule was called inactive.
For `N=c1c2c(-c3ccccc3)c(-c3ccccc3)n(Cc3ccccc3)c2ncn1CCCO`, the Potency was 11.5 µM (active).
As for `Cc1c(NC(=O)COC(=O)c2cc(-c3ccc(-c4ccccc4)cc3)nc3ccccc23)c(=O)n(-c2ccccc2)n1C`, the Potency was 0.117 µM (active).
Same read-out and setting: with `Cc1oc(-c2ccccc2Cl)nc1CSCC(=O)N1CCCC1` the figure was 6.2 µM (active).
Same read-out and setting: with `CCN(CC)C(=O)N1c2ccccc2C=Cc2ccccc21` the figure was 2.1 µM (active).
Regarding `O=C(Nc1cccnc1)c1cccs1`, the Potency is 1.6 µM (active).
For `CSc1nnc2c3ccccc3n(CCc3ccccc3)c2n1`, the Potency was 4.3 µM (active).
In the case of `COC(=O)c1c(-c2ccccc2)csc1NC(=O)c1c(-c2ccccc2)noc1C`, the molecule was called inactive.
